# Experimental data published in PubChem BioAssay (NCATS).
# Records with an inconclusive call do not appear. A call without a number means that no potency is given here. Active and inactive are the calls of the source. Calls come from the whole dose curve; as a rule, active = well fitted curve in the direction sought with a large enough effect; inconclusive = small, poorly fitted or top-dose-only effect, or another doubt; inactive = no such curve, though single readings can be large; an effect the other way counts as inactive or inconclusive.
# Key:
# [1] = qHTS of pediatric cancer cell lines to identify multiple opportunities for drug repurposing: Primary screen for TC32 cells (AID 1347089); note: nearly all actives have a fitted effect of over 60% in size; note: potency is the fitted concentration of half-maximal effect
# Outline: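 Measured quantity: luminescence from CellTiter-Glo, reflecting metabolically active TC32 cells following 48 h of compound. Curves came straight from multi-point titrations, with 8 or 11 points in primary and 11 in confirmatory screening.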
# [2] = qHTS of pediatric cancer cell lines to identify multiple opportunities for drug repurposing: Primary screen for DAOY cells (AID 1347090); note: nearly all actives have a fitted effect of over 55% in size; note: potency is the fitted concentration of half-maximal effect
# Outline: (§1)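 Viability measured as metabolically active cells via CellTiter-Glo luminescence following 48 hours of compound exposure, 11-point dilutions in confirmatory testing. 500-1,000 cells/well plated 5 hours before dosing; controls were DMSO and 2.3 µM bortezomib.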
# [3] = qHTS of pediatric cancer cell lines to identify multiple opportunities for drug repurposing: Primary screen for Saos-2 cells (AID 1347097); note: nearly all actives have a fitted effect of over 40% in size; note: potency is the fitted concentration of half-maximal effect
# Outline: (§2)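 Plated cells (500-1,000 per well, growth media) were allowed to settle for 5 hours, treated with compound dilutions for 48 hours, then lysed with CellTiter-Glo for 15 min at room temperature before luminescence reading.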
# [4] = qHTS of pediatric cancer cell lines to identify multiple opportunities for drug repurposing: Primary screen for SK-N-SH cells (AID 1347098); note: nearly all actives have a fitted effect of over 65% in size; note: potency is the fitted concentration of half-maximal effect
# Outline: (§3)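 Cells (500-1,000/well) rested 5 h, then received compounds for 48 h; metabolically active cells were measured by CellTiter-Glo luminescence. Final concentrations spanned up to 46 µM (MIPE, 11-point) or 0.59 nM-46 µM (NPC, 8-point) in primary screens, 11-point in follow-ups.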
# [5] = qHTS of pediatric cancer cell lines to identify multiple opportunities for drug repurposing: Primary screen for NB1643 cells (AID 1347099); note: nearly all actives have a fitted effect of over 50% in size; note: potency is the fitted concentration of half-maximal effect
# Outline: as §2
# [6] = qHTS of pediatric cancer cell lines to identify multiple opportunities for drug repurposing: Primary screen for Rh18 cells (AID 1347102); note: nearly all actives have a fitted effect of over 65% in size; note: potency is the fitted concentration of half-maximal effect
# Outline: (§4)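 Viability after 48 h compound treatment at 37C, 500-1,000 cells/well, read as ATP luminescence with CellTiter-Glo. Primary screens used 11-point (MIPE, 0.78 nM-46 µM) or 8-point (NPC, 0.59 nM-46 µM) final concentrations; follow-up screens used 11-point dilutions.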
# [7] = qHTS of pediatric cancer cell lines to identify multiple opportunities for drug repurposing: Primary screen for MG 63 (6-TG R) cells (AID 1347105); note: nearly all actives have a fitted effect of over 50% in size; note: potency is the fitted concentration of half-maximal effect
# Outline: as §2
# [8] = qHTS of pediatric cancer cell lines to identify multiple opportunities for drug repurposing: Primary screen for U-2 OS cells (AID 1347096); note: nearly all actives have a fitted effect of over 50% in size
# Outline: as §4
# [9] = qHTS of pediatric cancer cell lines to identify multiple opportunities for drug repurposing: Primary screen for OHS-50 cells (AID 1347103); note: potency is the fitted concentration of half-maximal effect; nearly all actives have a fitted effect of over 40% in size
# Outline: as §3
# [10] = qHTS of pediatric cancer cell lines to identify multiple opportunities for drug repurposing: Primary screen for BT-37 cells (AID 1347094); note: potency is the fitted concentration of half-maximal effect
# Outline: as §2
# [11] = qHTS of pediatric cancer cell lines to identify multiple opportunities for drug repurposing: Primary screen for NB-EBc1 cells (AID 1347095); note: potency is the fitted concentration of half-maximal effect
# Outline: as §2
# [12] = qHTS of pediatric cancer cell lines to identify multiple opportunities for drug repurposing: Primary screen for LAN-5 cells (AID 1347100); note: potency is the fitted concentration of half-maximal effect
# Outline: as §4
# [13] = qHTS of pediatric cancer cell lines to identify multiple opportunities for drug repurposing: Primary screen for RD cells (AID 1347104); note: nearly all actives have a fitted effect of over 55% in size; note: potency is the fitted concentration of half-maximal effect
# Outline: as §2
# [14] = qHTS of pediatric cancer cell lines to identify multiple opportunities for drug repurposing: Primary screen for A673 cells (AID 1347092); note: nearly all actives have a fitted effect of over 45% in size; note: potency is the fitted concentration of half-maximal effect
# Outline: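 Cells are plated, rested 5 h, dosed by pintool, incubated 48 h, then lysed with CellTiter-Glo and read by luminescence. DMSO is the neutral control; bortezomib at 2.3 uM final is the positive control.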
# [15] = qHTS of pediatric cancer cell lines to identify multiple opportunities for drug repurposing: Primary screen for SK-N-MC cells (AID 1347093); note: potency is the fitted concentration of half-maximal effect
# Outline: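 Metabolically active cells were quantified by ATP-dependent luminescence (CellTiter-Glo, 15 min at room temperature) following 48 h treatment. Cells had been plated at 500-1,000 per well and settled for 5 h beforehand.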
# [16] = qHTS of pediatric cancer cell lines to identify multiple opportunities for drug repurposing: Primary screen for BT-12 cells (AID 1347101); note: potency is the fitted concentration of half-maximal effect; nearly all actives have a fitted effect of over 25% in size
# Outline: as §3
# [17] = qHTS of pediatric cancer cell lines to identify multiple opportunities for drug repurposing: Primary screen for SJ-GBM2 cells (AID 1347091); note: potency is the fitted concentration of half-maximal effect
# Outline: as §1
compound,measurement,setting,value
CN(C)CCCOc1nn(Cc2ccccc2)c2ccccc12,Potency,[1],inactive
same,Potency,[2],inactive
same,Potency,[3],inactive
same,Potency,[4],15.4 µM (active)
same,Potency,[5],inactive
same,Potency,[6],inactive
same,Potency,[7],inactive
CN(C)CC/C=C1\c2ccccc2Sc2ccc(Cl)cc21,Potency,[1],inactive
same,Potency,[2],inactive
same,Potency,[8],inactive
same,Potency,[5],inactive
same,Potency,[9],30.9 µM (active)
same,Potency,[7],inactive
CC(C)=CCC1C(=O)N(c2ccccc2)N(c2ccccc2)C1=O,Potency,[1],inactive
same,Potency,[2],inactive
same,Potency,[10],inactive
same,Potency,[11],21.1 µM (active)
same,Potency,[8],inactive
same,Potency,[12],29.9 µM (active)
same,Potency,[6],inactive
same,Potency,[13],inactive
same,Potency,[7],inactive
COc1cccc(CCc2ccccc2OCC(CN(C)C)OC(=O)CCC(=O)O)c1 (stereo not drawn),Potency,[1],inactive
same,Potency,[2],inactive
same,Potency,[10],inactive
same,Potency,[11],inactive
same,Potency,[8],inactive
same,Potency,[3],inactive
same,Potency,[4],17.2 µM (active)
same,Potency,[5],inactive
same,Potency,[7],inactive
COc1cc(N)c(Cl)cc1C(=O)NC1CCN(CCCOc2ccc(F)cc2)CC1OC (stereo not drawn),Potency,[1],inactive
same,Potency,[2],inactive
same,Potency,[10],inactive
same,Potency,[11],inactive
same,Potency,[8],inactive
same,Potency,[3],inactive
same,Potency,[5],inactive
same,Potency,[12],inactive
same,Potency,[6],inactive
same,Potency,[9],30.9 µM (active)
same,Potency,[7],inactive
CCN(CC)C(=O)/C(C#N)=C/c1cc(O)c(O)c([N+](=O)[O-])c1,Potency,[1],inactive
same,Potency,[2],inactive
same,Potency,[14],inactive
same,Potency,[15],inactive
same,Potency,[8],inactive
same,Potency,[3],inactive
same,Potency,[4],inactive
same,Potency,[5],inactive
same,Potency,[6],inactive
same,Potency,[7],inactive
CCCCOc1ccc(C(=O)CCN2CCCCC2)cc1,Potency,[1],inactive
same,Potency,[2],inactive
same,Potency,[11],21.1 µM (active)
same,Potency,[8],inactive
same,Potency,[3],23.7 µM (active)
CN1CCCC(CC2c3ccccc3Sc3ccccc32)C1 (stereo not drawn),Potency,[2],inactive
same,Potency,[15],23.7 µM (active)
same,Potency,[11],inactive
same,Potency,[8],inactive
same,Potency,[5],inactive
same,Potency,[12],23.7 µM (active)
same,Potency,[16],19.5 µM (active)
same,Potency,[9],24.6 µM (active)
CC(C)(C)CC(C)(C)c1ccc(OCCOCC[N+](C)(C)Cc2ccccc2)cc1,Potency,[17],21.1 µM (active)
same,Potency,[14],10.6 µM (active)
same,Potency,[15],5.96 µM (active)
same,Potency,[10],13.8 µM (active)
same,Potency,[3],13.3 µM (active)
same,Potency,[12],21.1 µM (active)
same,Potency,[16],8.71 µM (active)
same,Potency,[6],10.6 µM (active)
same,Potency,[9],6.17 µM (active)
same,Potency,[13],26.6 µM (active)
same,Potency,[7],26.6 µM (active)
C[C@@H]1CN(CCCn2c3ccccc3c3ccccc32)C[C@H](C)N1,Potency,[2],inactive
same,Potency,[11],inactive
same,Potency,[8],inactive
same,Potency,[4],9.7 µM (active)
same,Potency,[5],inactive
same,Potency,[13],26.6 µM (active)
same,Potency,[7],inactive
COc1c(C)c2c(c(O)c1C/C=C(\C)CCC(=O)O)C(=O)OC2,Potency,[1],0.664 µM (active)
same,Potency,[15],0.0841 µM (active)
same,Potency,[10],0.389 µM (active)
same,Potency,[11],29.9 µM (active)
same,Potency,[8],inactive
same,Potency,[16],0.692 µM (active)
Nc1ccc(C(=O)Nc2ccccc2N)cc1,Potency,[2],16.8 µM (active)
same,Potency,[17],13.3 µM (active)
same,Potency,[15],3.76 µM (active)
same,Potency,[10],17.4 µM (active)
same,Potency,[11],3.76 µM (active)
same,Potency,[5],7.5 µM (active)
same,Potency,[12],6.68 µM (active)
same,Potency,[6],16.8 µM (active)
same,Potency,[9],6.17 µM (active)
C/C=C(/C(=C/C)c1ccc(O)cc1)c1ccc(O)cc1,Potency,[1],inactive
same,Potency,[15],8.41 µM (active)
same,Potency,[10],inactive
same,Potency,[11],18.8 µM (active)
same,Potency,[8],inactive
same,Potency,[3],21.1 µM (active)
same,Potency,[12],inactive
same,Potency,[6],inactive
same,Potency,[9],21.9 µM (active)
COc1ccc(CCN2CCC(Nc3nc4ccccc4n3Cc3ccc(F)cc3)CC2)cc1,Potency,[10],30.9 µM (active)
same,Potency,[4],6.12 µM (active)
same,Potency,[12],23.7 µM (active)
same,Potency,[9],30.9 µM (active)
same,Potency,[13],26.6 µM (active)
same,Potency,[7],16.8 µM (active)
